# Experimental data reported in the supplement of paper PMC6992640.
# ± gives the standard deviation of the averaged measurements.
# Legend:
# Assay in all cases: cell viability (% of vehicle); higher = less cytotoxic
# Conditions in all cases: 10 µM; 72 h
# [1] = tested on: HCI01 (cells of a triple-negative basal-like breast cancer xenograft)
# [2] = tested on: HCI03 (cells of an ER-positive luminal breast cancer xenograft)
# [3] = tested on: HCI09 (cells of a triple-negative luminal androgen receptor type breast cancer xenograft)
# [4] = tested on: HCI11 (cells of an ER-positive luminal breast cancer xenograft)
# [5] = tested on: HCI13 (cells of an ER-positive luminal breast cancer xenograft)
# [6] = tested on: HCI16 (cells of a triple-negative basal-like breast cancer xenograft)
# [7] = tested on: UCD52 (cells of a triple-negative basal-like breast cancer xenograft)
# [8] = tested on: WHIM2 (cells of a triple-negative basal-like breast cancer xenograft)
# [9] = tested on: WHIM30 (cells of a triple-negative basal-like breast cancer xenograft)
# 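Note: PDX cells carrying CMV promoter-driven luciferase, viability read as total photon flux per second by IVIS imaging following D-luciferin, vehicle control 0.1% DMSO.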
Structure (SMILES),cell viability [1],cell viability [2],cell viability [3],cell viability [4],cell viability [5],cell viability [6],cell viability [7],cell viability [8],cell viability [9]
CCOC(=O)c1ccc(N)cc1 [Benzocaine],144 ± 13,87.2,115 ± 14,117,79.8 ± 1.6,134,117 ± 8.3,142 ± 12,140 ± 10
O=C(O)C1=COC(OC2OC(CO)C(O)C(O)C2O)C2C(CO)=CCC12 (configuration not stated) [Geniposidic acid],99.5 ± 9.7,150,93.7 ± 17,95.6,107 ± 12,110,99.8 ± 10,94.3 ± 6,143.2 ± 0.61
Cc1c(O)c(=O)ccn1C [Deferiprone],81 ± 3.5,102,83.6 ± 14,77.1,93 ± 5.8,102,85.8 ± 1.6,144 ± 12,89.2 ± 3.3
CCCCc1ncc(C=C(Cc2cccs2)C(=O)O)n1Cc1ccc(C(=O)O)cc1.CS(=O)(=O)O [Eprosartan Mesylate],156 ± 27,129,106 ± 17,120,108 ± 12,134,124 ± 9.7,123 ± 9.3,198 ± 22
O=c1ccn(C2OC(CO)C(O)C2O)c(=O)[nH]1 (configuration not stated) [Uridine],106 ± 10,115,100.8 ± 0.17,100,103 ± 21,104,85.6 ± 2.8,89.7 ± 4.7,131 ± 9.8
CCOC(=O)C1=CC(OC(CC)CC)C(NC(C)=O)C(N)C1 (configuration not stated) [Oseltamivir],111 ± 11,124,96.2 ± 20,97.4,99.2 ± 7.4,91,96.03 ± 0.49,91.98 ± 0.9,126 ± 6.9
CCn1cc(C(=O)O)c(=O)c2cc(F)c(N3CCN(C)CC3)cc21.CS(=O)(=O)O [Pefloxacin Mesylate],92.2 ± 33,137,105.3 ± 0.55,103,160 ± 5.2,153,113 ± 2.6,80.5 ± 16,144 ± 11
NC(=O)C1CCCc2c1[nH]c1ccc(Cl)cc21 (configuration not stated),145 ± 13,182,102 ± 2.3,128,148 ± 9,121,128 ± 12,141 ± 7.4,161 ± 24
CC(C(=O)O)c1ccc2c(c1)[nH]c1ccc(Cl)cc12 (configuration not stated) [Carprofen],175 ± 51,107,112 ± 6,95.3,102.2 ± 0.8,138,113 ± 3.4,152 ± 30,117.4 ± 0.51
OCC(O)CN1CCN(c2ccccc2)CC1 (configuration not stated) [Dropropizine],97.2 ± 14,129,89.7 ± 11,90.3,66 ± 10,94.3,98.7 ± 2.5,99.3 ± 20,101.7 ± 0.4
O=S(=O)(O)NC1CCCCC1 [Cyclamic acid],91.4 ± 14,118,94.4 ± 2,91.9,58.1 ± 1.3,121,88.7 ± 18,104 ± 13,106 ± 5.2
CNC(=O)CN(CCN(CCN(CC(=O)[O-])CC(=O)NC)CC(=O)[O-])CC(=O)[O-].O.[Gd+3] [Gadodiamide],99.5 ± 27,111,99 ± 15,90.1,83.6 ± 8.9,112,104 ± 7.4,92.5 ± 29,94.5 ± 5.2
CCC(CO)NCCNC(CC)CO.Cl.Cl (configuration not stated) [Ethambutol HCl],98.6 ± 2.4,122,102 ± 7.8,103,146 ± 15,102,86.7 ± 3,93.4 ± 21,153 ± 7.2
C=C[C@]1(C)C[C@@H](OC(=O)CSC2C[C@H]3CC[C@@H](C2)N3C)[C@]2(C)[C@H](C)CC[C@]3(CCC(=O)[C@H]32)[C@@H](C)[C@@H]1O (some centres not stated) [Retapamulin],73.5 ± 21,113,83.2 ± 3.2,93.3,111 ± 10,109,81.8 ± 4.8,80.3 ± 5.3,146 ± 15
Cc1ccnc(NS(=O)(=O)c2ccc(N)cc2)n1 [Sulfamerazine],100 ± 36,131,88.41 ± 0.75,84.2,103 ± 8.7,111,86.8 ± 8.5,75.2 ± 10,99.5 ± 6
CC(=O)N1CCN(c2ccc(OCC3COC(Cn4ccnc4)(c4ccc(Cl)cc4Cl)O3)cc2)CC1 (configuration not stated) [Ketoconazole],188 ± 14,143,36.4 ± 2.8,102,76 ± 1.8,122,55.8 ± 5.3,172 ± 25,122 ± 10
CN(C)CCC(c1ccc(Br)cc1)c1ccccn1.O=C(O)C=CC(=O)O (configuration not stated) [Brompheniramine hydrogen maleate],119 ± 19,117,103 ± 1.9,99.5,142 ± 4.6,118,74.9 ± 2.3,97.9 ± 3.3,113.4 ± 1.1
Cc1cc(=O)n(-c2ccccc2)n1C [Antipyrine],110 ± 15,131,101 ± 10,103,88.6 ± 1.1,95.9,98.2 ± 7.5,106 ± 30,125 ± 11
CCN1CCCC1CNC(=O)c1cc(S(N)(=O)=O)ccc1OC (configuration not stated) [Levosulpiride],127 ± 9.1,126,99.33 ± 0.17,98.2,77.9 ± 5.7,134,93.9 ± 1.6,109 ± 7.3,100 ± 7.4

Structure (SMILES),cell viability [1],cell viability [2],cell viability [3],cell viability [4],cell viability [5],cell viability [6],cell viability [7],cell viability [8],cell viability [9]
CC(C)NCC(O)COc1ccc(COCCOC(C)C)cc1.O=C(O)C=CC(=O)O (configuration not stated) [Bisoprolol fumarate],129.4 ± 0.93,129,102 ± 30,113,93.1 ± 1.1,96.1,86.1 ± 8.9,93.9 ± 16,120 ± 2.5
COC(=O)N(C)c1c(N)nc(-c2nn(Cc3ccccc3F)c3ncccc23)nc1N [Riociguat],122 ± 4.3,106,104 ± 5.6,114,94.87 ± 0.45,91.6,104 ± 2.9,97.2 ± 1.1,124 ± 14
Cc1nc(C(=O)NCC(=O)O)c(O)c2ccc(Oc3ccccc3)cc12,122 ± 2.7,189,88.7 ± 11,140,113 ± 4.4,88.2,107 ± 14,160 ± 8.2,116 ± 14
CCOC(=O)C1=CC(OC(CC)CC)C(NC(C)=O)C(N)C1.O=P(O)(O)O (configuration not stated) [Oseltamivir phosphate],111 ± 30,126,93.5 ± 5.9,95.4,93.1 ± 9,124,105 ± 16,98.9 ± 12,113 ± 1.6
COc1cc(Nc2ncc3c(n2)-c2ccc(Cl)cc2C(c2c(F)cccc2OC)=NC3)ccc1C(=O)O [MLN8237 (Alisertib)],80 ± 15,118,106 ± 32,100,94.9 ± 14,87.9,64.6 ± 12,80.1 ± 8.5,156 ± 12
CC(=O)Nc1ccc(O)cc1 [Acetaminophen],93.9 ± 24,101,98.4 ± 7.2,80.4,116 ± 14,126,102 ± 6.9,92.71 ± 0.48,97.4 ± 3.5
C=CC(=O)N1CCCC(n2nc(-c3ccc(Oc4ccccc4)cc3)c3c(N)ncnc32)C1 (configuration not stated),80.2 ± 24,69,56.2 ± 21,83.8,87.9 ± 8.6,55.6,76.7 ± 4.3,70.4 ± 7.2,103 ± 9.7
CC(=O)OCC(CCn1cnc2cnc(N)nc21)COC(C)=O [Famciclovir],112 ± 17,114,93.4 ± 4.1,96.3,123 ± 7.6,136,85.3 ± 8.4,106 ± 7.2,114 ± 2.1
COc1nc(C)nc(Cl)c1NC1=NCCN1 [Moxonidine],102 ± 7.2,116,103 ± 15,115,98.9 ± 5.5,95.3,82.9 ± 13,116 ± 12,118 ± 8.7
CCOC(=O)C(CCc1ccccc1)NC(C)C(=O)N1Cc2ccccc2CC1C(=O)O.Cl (configuration not stated) [Quinapril HCl],61.5 ± 37,111,72.7 ± 10,94.8,104 ± 5.7,96.9,83.7 ± 5.6,95.1 ± 3.9,105 ± 14
CC(C)OC(=O)C(C(=O)OC(C)C)=C1SC=CS1 [Malotilate],108 ± 12,84.3,90.2 ± 13,90.9,89.8 ± 3.1,75.5,89.5 ± 2.4,75.6 ± 17,97.9 ± 4
CC(C)(Oc1ccc(Cl)cc1)C(=O)O [Clofibric Acid],109 ± 22,119,79.6 ± 22,99.3,94.8 ± 9.6,97.8,81.1 ± 14,93.3 ± 20,109.5 ± 0.67
O=C([O-])P(=O)([O-])[O-].[Na+].[Na+].[Na+] [Foscarnet Sodium],104 ± 20,96.7,98.1 ± 3.7,89.6,95.1 ± 6.7,133,86.4 ± 3,103 ± 11,126 ± 2.2
Cc1cn(C2CC(N=[N+]=[N-])C(CO)O2)c(=O)[nH]c1=O (configuration not stated) [Zidovudine],104 ± 3.4,160,116 ± 1.2,101,124 ± 7.2,143,123 ± 16,98.22 ± 0.63,144 ± 7.7
COc1ccc(C(=O)CC(=O)c2ccc(C(C)(C)C)cc2)cc1 [Avobenzone],74.2 ± 40,126,74.1 ± 8.4,83.5,76.7 ± 5.2,119,71 ± 1.6,106 ± 37,141 ± 12
NC(CSCCCO)C(=O)O (configuration not stated) [Fudosteine],91 ± 9.3,103,87.1 ± 7.6,94.5,107 ± 11,96.1,77.3 ± 4.8,112 ± 14,91.1 ± 8.5
CC(=O)Oc1cccc2c1C(=O)c1c(OC(C)=O)cc(C(=O)O)cc1C2=O [Diacerein],57 ± 39,93.9,79.1 ± 34,77.8,109 ± 11,146,98.6 ± 6.8,123 ± 39,60.3 ± 16
COc1nc(C)cnc1NS(=O)(=O)c1cccnc1-c1ccc(-c2nnco2)cc1 [Zibotentan (ZD4054)],122 ± 15,116,105 ± 9.6,117,125 ± 12,125,97.9 ± 1.1,85.7 ± 3.5,139 ± 6.9
CC(C(=O)O)c1ccc(C(=O)c2cccs2)cc1 (configuration not stated) [Suprofen],116 ± 29,133,97.9 ± 4,69.5,114 ± 7.9,125,102.3 ± 0.22,107 ± 3.9,100 ± 15
